An excerpt weighted towards active compounds, which were near 15% of everything screened.
ELG1 DNA repair = inhibitors of ELG1-dependent DNA repair in HEK293T cells | AID 504467 | 330,000 tested, 2.3% active | HEK293T ELG1-luciferase reporter, luminescence, 16 h; DNA damage induced by 5-fluorouridine | Potency, µM (series often up to 46.1 µM), without a hit: at the top dose activity change, negative = inhibition, usual class: inhibitors; also: nearly all actives have a fitted effect of over 55% in size
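Step one: seed 2,000 cells per well. Step two: pin-transfer compound or DMSO alongside 5-fluorouridine. Step three: incubate 16 hr, 37 °C, 5% CO2. Step four: add ONE-Glo, wait 30 min, read luminescence.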
TDP1 cell CPT = growth inhibition of DT40 Tdp1-/-;hTDP1 cells with camptothecin (screen for TDP1 inhibitors). chicken DT40 Tdp1-/-;hTDP1 cells + 20 nM CPT, ATP luminescence, 48 h. 420,000 tested, 12% active. Potency, µM (doses to about 46.2 µM), inactives show at the highest dose activity change, negative = growth inhibition, usual class: inhibitors. AID 686979; also: nearly all actives have a fitted effect of over 55% in size
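Chicken DT40 Tdp1-/- cells stably complemented with human TDP1 were seeded at 400 cells/well in medium containing 20 nM camptothecin, exposed to pin-transferred compounds, and grown at 37 °C for at least 48 hr. Viability was read as ATP luminescence.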
ALOX12 inh = inhibitors of human 12S-lipoxygenase ALOX12; P18054; purified 12hLO, xylenol orange hydroperoxide absorbance; Potency, µM (doses to about 108 µM), for inactives: at the highest dose activity change, negative = inhibition, usual class: inhibitors; 580,000 tested, 1.1% active; AID 1671190
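Purified human 12hLO (150 nM final) in 25 mM Hepes, 0.01% Triton X-100, pH 7.0 was preincubated 15 min at room temperature with compound. Then 40 uM arachidonic acid was added, 30 min. Hydroperoxide was read by Fe-XO absorbance ratio 573/405 nm.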
VP16 counter = inhibits Gal4-VP16 luciferase reporter, ROR gamma counter-screen | Potency, µM (titrated, usually from 53.6 µM), for the others: at the top dose activity, negative = inhibition, hits mostly inhibitors | Drosophila S2 Gal4-VP16 UAS-luciferase, luminescence, 20 h | 310,000 tested, 3.5% active | AID 2546;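 also: Gal4-VP16 expression switched on by copper sulfate through the metallothionein promoter; nearly all actives have a fitted effect of over 50% in size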
RORg inh = ROR gamma (mouse) transcription inhibition; Potency, µM (top dose mostly 53.6 µM), inactives show at the top dose activity change, negative = inhibition, most hits filed as inhibitors; AID 2551; 310,000 tested, 5.4% active; Drosophila S2 Gal4-RORgamma UAS-luciferase reporter, 20 h; P51450; also: nearly all actives have a fitted effect of over 60% in size
Target sequence (P51450 whole entry, looked up, the tested form may be a part): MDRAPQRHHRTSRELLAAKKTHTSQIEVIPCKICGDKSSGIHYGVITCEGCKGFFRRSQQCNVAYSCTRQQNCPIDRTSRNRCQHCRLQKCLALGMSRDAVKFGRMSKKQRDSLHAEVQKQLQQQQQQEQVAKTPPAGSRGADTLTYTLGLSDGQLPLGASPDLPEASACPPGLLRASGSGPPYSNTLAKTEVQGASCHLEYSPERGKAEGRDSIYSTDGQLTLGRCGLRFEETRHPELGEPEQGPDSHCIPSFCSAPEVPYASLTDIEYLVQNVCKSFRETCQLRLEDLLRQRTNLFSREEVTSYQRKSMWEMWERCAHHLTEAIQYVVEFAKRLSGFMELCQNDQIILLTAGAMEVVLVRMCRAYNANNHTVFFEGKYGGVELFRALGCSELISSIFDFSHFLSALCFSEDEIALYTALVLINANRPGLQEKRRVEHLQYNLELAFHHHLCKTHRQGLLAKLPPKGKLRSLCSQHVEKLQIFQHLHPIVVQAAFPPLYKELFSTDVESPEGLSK
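ROR gamma transcriptional activity was tracked as Gal4-UAS luciferase output in stably transfected Drosophila Schneider cells, with compound added 1 hr before 700 uM copper sulfate induction and a 20 hr ambient-temperature incubation.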
DT40 TDP1 no CPT = qHTS for Inhibitors of human tyrosyl-DNA phosphodiesterase 1 (TDP1): qHTS in cells in absence of CPT; DT40 Tdp1-/- hTDP1 cells, no CPT, ATP luminescence, 48 h; Potency, µM (doses to about 46.2 µM), for the others: at the highest dose activity change, negative = growth inhibition, most hits filed as inhibitors; 420,000 tested, 15% active; also: nearly all actives have a fitted effect of over 55% in size
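Chicken DT40 Tdp1-/- cells stably complemented with human TDP1 were seeded at 400 cells/well with DMSO in place of 20 nM camptothecin. After compound pinning, cells grew at least 48 hr at 37 °C; viability read by CellTiter-Glo luminescence.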
An asterisk follows results filed as active; [ ] = remark or other dose. Calls follow the shape of the dose curve; as a rule, active = well fitted curve in the direction sought with a large enough effect; inconclusive = small, poorly fitted or top-dose-only effect, or another doubt; inactive = no such curve, though single readings can be large; an effect the other way counts as inactive or inconclusive. % is scaled to controls: 0 for no effect and ±100 for the full control effect; potency is read from the fitted curve at half-maximal effect.

Cc1ccc(S(=O)(=O)Nc2ccccc2CNc2ccccn2)cc1 was read as ELG1 DNA repair inconclusive, TDP1 cell CPT -7%, ALOX12 inh -17%, VP16 counter inconclusive, RORg inh inconclusive and DT40 TDP1 no CPT inconclusive.
Screening CC(=O)Oc1cc(OC(C)=O)c2c(=O)cc(-c3ccc(OC(C)=O)c(OC(C)=O)c3)oc2c1 returned TDP1 cell CPT inconclusive, VP16 counter 35µM*, RORg inh inconclusive and DT40 TDP1 no CPT 27µM*.
`Cc1cc(NCCCN2CCOCC2)n2c(nc3ccccc32)c1C#N` gave ELG1 DNA repair -9%, TDP1 cell CPT -2%, ALOX12 inh 0%, VP16 counter -7%, RORg inh -20% and DT40 TDP1 no CPT -22%.
O=C(NCc1cccc(F)c1)c1nc2c(o1)CCN(Cc1cccc(F)c1F)CC2 was read as ALOX12 inh -12%[176 µM].
For Cc1cccc(N(C(=O)c2snc(C(N)=O)c2N)C(C(=O)NCC2CCCO2)c2ccc(N(C)C)cc2)c1 (centres undefined) the results were ELG1 DNA repair -17%, TDP1 cell CPT 29µM*, ALOX12 inh 19%, VP16 counter -12%, RORg inh 21% and DT40 TDP1 no CPT inconclusive.
For O=C(NC(=S)Nc1nc(-c2ccccc2)cs1)c1cncc(Br)c1 the results were ELG1 DNA repair -2%, TDP1 cell CPT -10%, ALOX12 inh 2%, VP16 counter inconclusive, RORg inh 1.6µM* and DT40 TDP1 no CPT -10%.
COc1cc(OC)cc(C2=Cc3ccc(OC)cc3C(CC(C)=O)N2c2ccc(-c3cncnc3)cc2)c1 (centres undefined) was read as TDP1 cell CPT 8.2µM*, ALOX12 inh 0% and DT40 TDP1 no CPT inconclusive.
`COc1ccc(C)cc1COc1ccc(C#N)cc1OC` gave ALOX12 inh -29%.
For CCCNC(=O)C1(C)CCN(Cc2cc(C(F)(F)F)ccc2Cl)C1 (centres undefined) the results were TDP1 cell CPT 23µM*, ALOX12 inh -6% and DT40 TDP1 no CPT 15µM*.
For COc1cc(C(C)=O)ccc1OCC(=O)N1CCC(Cc2ccccc2)CC1 the results were TDP1 cell CPT inconclusive, ALOX12 inh -1% and DT40 TDP1 no CPT inconclusive.
For COc1ccc(-c2nsc3c2NC(=O)CC3c2ccc(OC)cc2)cc1 (centres undefined) the results were ALOX12 inh 0%.
`CC(C)C(NC(=O)NCc1ccn[nH]1)c1ccc2c(c1)OCCCO2` (centres undefined) gave ALOX12 inh -1%.
For Cn1c(=O)[nH]c(=O)c2c1nc(SCC(N)=O)n2Cc1ccccc1Cl the results were ALOX12 inh -52%.
COc1ccc(NC(=S)/N=C(\N)Nc2nc(C)c3ccc(C)cc3n2)cc1 was read as ELG1 DNA repair inconclusive, TDP1 cell CPT 18µM*, ALOX12 inh inconclusive, VP16 counter 2µM*, RORg inh 0.63µM* and DT40 TDP1 no CPT inconclusive.
`CCC(C)NC(=O)C(NC(=O)c1ccc(OC)cc1)C1CCN(C(=O)c2cccc(OC)c2)CC1` (centres undefined) gave ALOX12 inh 2%.
For COc1ccc(Nc2cc(C(=O)NCCCOC(C)C)c3ccccc3n2)c(OC)c1 the results were ELG1 DNA repair inconclusive, TDP1 cell CPT 16µM*, ALOX12 inh -7%, VP16 counter 3%, RORg inh 1% and DT40 TDP1 no CPT 16µM*.
For O=C(O)c1ccc(/C=C/C(=O)c2ccc(Br)cc2)cc1 the results were ALOX12 inh 3%.
`COc1cccc(-c2cc(C(=O)NCCC(C)n3ccnc3)[nH]n2)c1` (centres undefined) gave ALOX12 inh 61%.
Screening O=C(O)CCN1C(=O)/C(=C/c2cn(-c3ccccc3)nc2-c2cccs2)SC1=S returned ELG1 DNA repair 3%, TDP1 cell CPT 4.6µM*, ALOX12 inh inconclusive, VP16 counter 0%, RORg inh -9% and DT40 TDP1 no CPT inconclusive.

Source: PubChem
